The experiment in a line: NCI Yeast Anticancer Drug Screen. Data for the rad14 strain (AID 159).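 Note: 0% = growth of vehicle-treated control cultures.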 Particulars: S. cerevisiae rad14 strain growth inhibition, hits give high values. The protocol:
Growth inhibition of yeast strains with defined genetic alterations is measured as a screen for potential anti-cancer activity. Selected strains with alterations in DNA damage repair or cell cycle control were exposed to compounds and growth inhibition was measured relative to vehicle treated controls. The strain used in this assay is rad14

The results in this text go back to PubChem BioAssay (NCI).

The panel holds about 79,000 compounds, 15% with a hit somewhere; the sample as a whole holds those more often. Unmarked numbers belong to inactive results. Activity calls are given as the source filed them. Cut-off read from the data, not from the text of the source: active = growth inhibition above about 70%; inactive = the rest.

Consider `O=C(c1ccc(Cl)cc1)C1OC12C(=O)Nc1ccccc12` (stereo not given), for which the growth inhibition was 24% (at 1.2 µM); 99% (active) (at 3.7 µM); 99% (active) (at 11.0 µM); 99% (active) (at 33.0 µM); 99% (active) (at 100.0 µM).
Take `C=C1CC(Cn2cc(Br)c(=O)[nH]c2=O)(c2ccc(-c3ccccc3)cc2)OC1=O` (stereo not given): the growth inhibition is, setting by setting: (at 1.2 µM) 5%; (at 3.7 µM) 15%; (at 11.0 µM) 27%; (at 33.0 µM) 41%; (at 100.0 µM) 96% (active).
In the same order, the values of `OC(c1ccc(F)cc1)(c1ccc(F)cc1)C1CC1` are -18%, -18%, -7%, 8% and 97% (active).
The like results for `CNC1C(OC2C(OC3C(O)C(O)C(N=C(N)N)C(O)C3N=C(N)N)OC(C)C2(O)CO)OC(CO)C(O)C1O` (stereo not given) were, in that order, -2%, 4%, -2%, 32% and -9%.
The like results for `O=C1c2ccccc2-c2n[nH]c3cccc1c23` were, in that order, -18%, -24%, -6%, 23% and 28%.
For `N#CSc1ccc(S(N)(=O)=O)cc1`, the growth inhibition (at 1.2 µM) is -36%; the growth inhibition (at 3.7 µM) was -43%; the growth inhibition (at 11.0 µM) was -51%; the growth inhibition (at 33.0 µM) is -30%; the growth inhibition (at 100.0 µM) was 3%.
Consider `NC(=S)N/N=C\c1nccc2ccccc12`, for which the growth inhibition by setting is: (at 1.2 µM) -3%; (at 3.7 µM) 4%; (at 11.0 µM) 51%; (at 33.0 µM) 98% (active); (at 100.0 µM) 99% (active).
In the same order, the values of `OC1CSCCCSCCSCCCSC1` are -35%, -37%, -28%, -36% and -47%.
